Screening data as filed in PubChem.
Rows were chosen to be rich in hits. Some 11% of all compounds tested hit in one or more screens of this group.
HCV inhibitor: inhibitors of hepatitis C virus infection. Huh7.5.1 HCVcc-Cre infection, luciferase reporter, 44 h. Potency, µM (titrated, usually from 41.8 µM), most hits filed as inhibitors. actives 3.4% (n = 340,000)
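Seed cells (1,000/well) for 4 h; treat with compound and infect with HCVcc-Cre, moi about 0.5. Incubate 44 h, then detect luciferase activity.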
AMA1 RON2 block: AMA1-RON2 (P. falciparum) interaction inhibition; AlphaScreen AMA1-biotinylated RON2 peptide binding; Potency, µM (doses to about 58.2 µM), actives largely listed as inhibitors; actives 0.2% (n = 360,000); further: nearly all actives have a fitted effect of over 45% in size
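AMA1 (3D7) with his tag at 25 nM final met compounds first, then biotinylated RON2 peptide at 25 nM; detection used donor plus acceptor beads, 10 µg/mL apiece, read by AlphaScreen after 30 min at room temperature.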
AmpC detergent: inhibitors of E. coli AmpC beta-lactamase with detergent; AmpC hydrolysis of nitrocefin, absorbance 480 nm, 0.01% Triton; Potency, µM (titrated, usually from 114 µM), most hits filed as inhibitors; actives 0.041% (n = 370,000); AID 485294; further: nearly all actives have a fitted effect of over 25% in size
Target sequence (P00811 whole entry, looked up): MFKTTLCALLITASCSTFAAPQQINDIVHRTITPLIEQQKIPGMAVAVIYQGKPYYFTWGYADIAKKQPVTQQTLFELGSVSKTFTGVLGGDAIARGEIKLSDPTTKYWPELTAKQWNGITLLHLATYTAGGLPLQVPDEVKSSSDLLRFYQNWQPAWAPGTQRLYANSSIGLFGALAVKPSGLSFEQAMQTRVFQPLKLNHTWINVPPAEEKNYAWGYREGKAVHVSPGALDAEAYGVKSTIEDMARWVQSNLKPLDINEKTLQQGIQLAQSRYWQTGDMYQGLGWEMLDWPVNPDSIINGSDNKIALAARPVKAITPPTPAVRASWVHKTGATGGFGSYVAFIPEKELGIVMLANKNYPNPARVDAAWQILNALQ
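AmpC (5.3 nM in the dispensed reagent) in 20 mM phosphate pH 7.0 with 0.01% (detergent screen) or 0.0001% Triton X-100 was preincubated with compounds for 15 min at room temperature. Nitrocefin was then added from an 800 uM solution, and hydrolysis was followed at 480 nm.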
Pf growth 96h: P. falciparum growth inhibition at 96 hour, primary screen for plastid delayed-death inhibitors; P. falciparum luciferase reporter growth, 96 h; actives 6.9% (n = 320,000); Potency, µM (top dose mostly 28.7 µM), most hits filed as inhibitors; AID 504834
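Infected RBCs, 2% Hct / 0.05% parasitemia final; luciferase-reporter P. falciparum; cpd 96 h, 37 C, 5% CO2; luciferase detection reagent; luminescence.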
AmpC no deterg: inhibitors of E. coli AmpC beta-lactamase without detergent; P00811; AmpC nitrocefin hydrolysis, absorbance 480 nm, 0.0001% Triton; Potency, µM (top dose mostly 57.1 µM), actives largely listed as inhibitors; actives 0.52% (n = 330,000); further: nearly all actives have a fitted effect of over 20% in size
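20 mM phosphate pH 7.0 + 0.01% (detergent screen) or 0.0001% Triton X-100; 5.3 nM AmpC reagent; cpd preinc 15 min RT; nitrocefin (800 uM stock) to start; A480 q20 s × 4 min; Activity was normalised to no-enzyme and no-compound control wells.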
Pf growth 48h: P. falciparum growth inhibition at 48 hours (one generation); actives 5.9% (n = 310,000); Potency, µM (titrated, usually from 28.7 µM), usual class: inhibitors; P. falciparum luciferase growth in erythrocytes, 48 h; AID 504832
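Erythrocytes infected with P. falciparum carrying an integrated firefly luciferase reporter (2% hematocrit, 0.1% parasitemia final) were exposed to compounds in RPMI 1640 with 0.5% Albumax at 37 C, 5% CO2. Growth inhibition was scored as reduced luminescence.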
Large screens that a line does not name were inactive. The call rests on the fitted dose curve; in most records, active means well fitted curve in the direction sought with a large enough effect; inconclusive means small, poorly fitted or top-dose-only effect, or another doubt; inactive means no such curve, though single readings can be large; an effect the other way counts as inactive or inconclusive.

COc1ccc(-c2c(-c3ccccc3)c(C(=O)C(=O)NCCCN(C)C)n3ccc4cc(OC)c(OC)cc4c23)cc1OC	HCV inhibitor inconclusive, Pf growth 96h 2.94µM (no result: Pf growth 48h)
COc1ccccc1N1C(=O)c2cccc3c(C(=O)O)ccc(c23)C1=O	none (no result: Pf growth 48h)
CC1CCCCC12NC(=O)N(CC(=O)OCc1cccc(F)c1)C2=O (stereo not drawn)	Pf growth 96h inconclusive, Pf growth 48h 13.1µM
O=c1c2cc3c(cc2[nH]c(=S)n1C1CCN(Cc2ccccc2)CC1)OCO3	HCV inhibitor 13µM, Pf growth 96h inconclusive
CCOc1ccccc1NC(=O)Cn1c(=O)n(CC(=O)NCc2ccccc2Cl)c(=O)c2sccc21	none (no result: HCV inhibitor, AMA1 RON2 block, Pf growth 96h, AmpC no deterg, Pf growth 48h)
CN1CCN(c2nc3c(c(=O)[nH]c(=O)n3C)n2CCCSc2ncccn2)CC1	Pf growth 96h 13µM
Cc1cccc(N(Cc2ccccc2)C(=O)CN2C(=O)NC3(CCCCC3C)C2=O)c1 (stereo not drawn)	Pf growth 96h 11.7µM, Pf growth 48h inconclusive
O=C(OCC(=O)N1CCN(c2ccccc2)CC1)c1ccc(Cl)nc1	AMA1 RON2 block inconclusive, AmpC detergent inconclusive
O=C1CCCC2=C1C(c1ccncc1)Nc1ccccc1N2 (stereo not drawn)	AmpC detergent inconclusive, Pf growth 96h 10.4µM (no result: Pf growth 48h)
O=NN(CCCl)C(=O)NC1CCCCC1	none (no result: HCV inhibitor, AMA1 RON2 block, AmpC detergent, AmpC no deterg)
O=C(COc1ccc(Br)cc1)N1CCN(c2ccccc2)CC1	AmpC detergent inconclusive, Pf growth 96h 4.65µM (no result: Pf growth 48h)
O=C(NCc1ccc(Cl)cc1)c1cnc(N2CCOCC2)c2ccccc12	none (no result: HCV inhibitor, AMA1 RON2 block, Pf growth 96h, AmpC no deterg, Pf growth 48h)
Cc1cc(C(F)(F)F)n2nc(-c3ccc(Br)cc3)cc2n1	none (no result: HCV inhibitor, AMA1 RON2 block, Pf growth 96h, AmpC no deterg, Pf growth 48h)
Cc1ccccc1NC(=O)CCNC(=O)Cn1ccc2ccccc2c1=O	none (no result: HCV inhibitor, AMA1 RON2 block, Pf growth 96h, AmpC no deterg, Pf growth 48h)
O=C(NCc1ccccc1)[C@@H]1C[C@H]1[C@@H](NP(=O)(c1ccccc1)c1ccccc1)c1ccccc1	Pf growth 96h 15µM, Pf growth 48h inconclusive
O=C(c1ccc(S(=O)(=O)N2CCCCC2)cc1)N1CCN(CCN2C(=O)c3cccc4cccc(c34)C2=O)CC1	HCV inhibitor inconclusive, Pf growth 96h 3.29µM, Pf growth 48h inconclusive
O=C(Nc1ccc2nc(SCC(=O)N3CCCC3)sc2c1)c1cccc(Br)c1	none (no result: HCV inhibitor, AMA1 RON2 block, Pf growth 96h, AmpC no deterg, Pf growth 48h)
COc1ccc(CCNC2CC(=O)N(CCc3ccccc3)C2=O)cc1OC (stereo not drawn)	AmpC detergent inconclusive (no result: Pf growth 48h)
O=C(COc1ccc2ccccc2c1)N1CCN(c2ccccc2)CC1	none
CCOc1ccc2c(c1)c(=O)c(C(=O)c1ccc(CC)cc1)cn2CC(=O)Nc1ccccc1OC	none (no result: HCV inhibitor, AMA1 RON2 block, Pf growth 96h, AmpC no deterg, Pf growth 48h)
CCc1c(C)sc2nc(C(C)C)nc(SCC(=O)N3CCc4ccccc4C3)c12	HCV inhibitor inconclusive, Pf growth 96h 13µM, Pf growth 48h 12µM
CC(C)CCNc1nc2c(c(=O)n(Cc3cccc(F)c3)c(=O)n2C)n1C	HCV inhibitor inconclusive, Pf growth 96h 11.7µM, Pf growth 48h inconclusive
COc1ccccc1CNC(=O)c1ccc2c(=O)n(CCCN3CCCC3=O)c(=S)[nH]c2c1	Pf growth 96h 15µM, Pf growth 48h inconclusive
COc1ccccc1OCC(=O)N1CCCC(N2CCN(c3ccc(F)cc3)CC2)C1 (stereo not drawn)	none (no result: HCV inhibitor)
CC(CC(=O)N(C)C1CCCCC1)S(=O)(=O)c1ccc2c(c1)NC(=O)CO2 (stereo not drawn)	Pf growth 96h 7.38µM
COCCN(Cc1ccco1)C(=O)C1CCCN(c2ncnc3c2nc2n3CCCCC2)C1 (stereo not drawn)	Pf growth 96h 4.15µM, Pf growth 48h inconclusive
O=C(NCc1ccccn1)[C@@H]1C[C@H]1[C@@H](NP(=O)(c1ccccc1)c1ccccc1)c1ccccc1	AmpC detergent inconclusive, Pf growth 96h inconclusive
Cc1cc(Cl)ccc1OCC(=O)Nc1c(C(=O)c2ccccc2)oc2ccccc12	none (no result: HCV inhibitor, AMA1 RON2 block, Pf growth 96h, AmpC no deterg, Pf growth 48h)
Cc1cc(C(=O)CN2C(=O)NC(c3ccccc3)(c3ccccc3)C2=O)c(C)n1Cc1ccco1	Pf growth 48h 1.3µM
COc1ccc(CCNC2=C(Cl)C(=O)N(CCc3ccccc3)C2=O)cc1OC	HCV inhibitor 12.6µM, Pf growth 96h inconclusive (no result: Pf growth 48h)
Cc1ccc(CNC(=O)CN2C(=O)COc3ccc(S(=O)(=O)Nc4ccccc4)cc32)cc1	none (no result: HCV inhibitor, AMA1 RON2 block, Pf growth 96h, AmpC no deterg, Pf growth 48h)
CC(C)CCOP(N)(=O)Oc1ccccc1 (stereo not drawn)	Pf growth 96h 2.1µM
